Compound activity as filed in PubChem.
RECQ1 inh-1: blocks DNA unwinding by human RECQ1 | 0.54% of 240,000 active | RECQ1 DNA unwinding, red fluorescence kinetic read | Potency, µM (titrated, usually from 57.3 µM), most hits filed as inhibitors; further: nearly all actives have a fitted effect of over 30% in size
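RECQ1T1 50 nM; forked duplex (20 bp + 30-nt ss tails) 200 nM, ATP 2 mM final; pH 8.0, 2 mM MgCl2, 2.5 ug/ml poly(dI-dC); 15 min compound preincubation; discontinuous kinetic read over 2 h at RT.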
WRN helicase inh-1: blocks human WRN helicase. Q14191. WRN helicase unwinding, fluorescent forked duplex, kinetic. Potency, µM (titrated, usually from 114 µM), hits mostly inhibitors. 0.46% of 360,000 active. AID 651768; further: nearly all actives have a fitted effect of over 55% in size
Target sequence (Q14191 whole entry, looked up): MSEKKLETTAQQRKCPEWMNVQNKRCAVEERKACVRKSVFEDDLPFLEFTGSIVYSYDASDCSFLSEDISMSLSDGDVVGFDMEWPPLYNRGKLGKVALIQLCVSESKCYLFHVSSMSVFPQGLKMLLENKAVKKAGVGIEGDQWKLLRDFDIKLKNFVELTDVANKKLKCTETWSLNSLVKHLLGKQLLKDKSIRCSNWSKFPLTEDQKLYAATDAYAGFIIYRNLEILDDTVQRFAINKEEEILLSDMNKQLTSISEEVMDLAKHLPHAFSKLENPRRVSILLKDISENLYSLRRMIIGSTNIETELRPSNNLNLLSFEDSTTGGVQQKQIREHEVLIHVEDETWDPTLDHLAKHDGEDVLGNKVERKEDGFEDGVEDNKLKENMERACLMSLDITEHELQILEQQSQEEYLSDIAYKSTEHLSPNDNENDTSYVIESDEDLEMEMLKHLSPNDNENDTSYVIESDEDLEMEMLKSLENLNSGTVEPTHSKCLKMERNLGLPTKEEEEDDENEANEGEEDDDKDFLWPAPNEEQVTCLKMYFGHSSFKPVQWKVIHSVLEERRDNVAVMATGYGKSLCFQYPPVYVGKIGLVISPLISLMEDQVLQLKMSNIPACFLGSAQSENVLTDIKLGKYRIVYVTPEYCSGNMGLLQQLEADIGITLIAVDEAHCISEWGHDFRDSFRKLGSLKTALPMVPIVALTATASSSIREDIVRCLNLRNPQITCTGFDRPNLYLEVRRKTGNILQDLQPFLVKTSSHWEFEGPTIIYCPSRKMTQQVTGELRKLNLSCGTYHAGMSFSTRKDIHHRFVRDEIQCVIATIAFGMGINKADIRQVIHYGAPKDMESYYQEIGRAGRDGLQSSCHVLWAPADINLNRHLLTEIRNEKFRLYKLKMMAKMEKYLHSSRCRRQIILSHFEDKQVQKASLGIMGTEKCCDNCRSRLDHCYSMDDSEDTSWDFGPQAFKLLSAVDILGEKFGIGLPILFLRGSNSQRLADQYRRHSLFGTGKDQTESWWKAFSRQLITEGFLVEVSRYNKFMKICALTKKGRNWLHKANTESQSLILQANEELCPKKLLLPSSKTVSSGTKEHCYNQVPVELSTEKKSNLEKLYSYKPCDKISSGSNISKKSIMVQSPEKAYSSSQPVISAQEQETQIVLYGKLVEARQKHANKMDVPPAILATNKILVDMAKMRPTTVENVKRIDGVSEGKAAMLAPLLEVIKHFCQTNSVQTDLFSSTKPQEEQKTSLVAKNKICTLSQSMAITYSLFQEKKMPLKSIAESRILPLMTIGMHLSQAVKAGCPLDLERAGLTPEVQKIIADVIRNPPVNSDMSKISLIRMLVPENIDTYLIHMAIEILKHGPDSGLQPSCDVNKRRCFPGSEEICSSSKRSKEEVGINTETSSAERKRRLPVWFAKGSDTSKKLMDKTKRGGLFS
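Primary qHTS, 1536-well format. 20 nM WRN + compound, 15 min RT; start with 100 nM forked fluorophore/quencher duplex, 2 mM ATP (final); kinetic read ex 525/em 598 nm.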
GCN5L2 inh: blocks human GCN5L2 histone acetyltransferase; Q92830; GCN5L2 HAT assay, ThioGlo1 CoA-SH fluorescence; Potency, µM (titrated, usually from 58.9 µM), most hits filed as inhibitors; 0.21% of 390,000 active; AID 504327
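GCN5L2 (20nM final) in 50mM HEPES, 0.1mM EDTA pH 7.5, 0.01% Tween-20 was preincubated 15 min at room temperature with compound, then given ThioGlo1 (50uM), H3(1-25) peptide (75uM) and acetyl-CoA (70uM); CoA-thiol fluorescence (Ex340/Em540) was read at 0 and 20 min.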
APE1 inh-1: inhibitors of human APE1 endonuclease. 0.35% of 350,000 active. Potency, µM (doses to about 65.8 µM), usual class: inhibitors. P27695. recombinant APE1, TAMRA/BHQ-2 abasic DNA cleavage fluorescence; further: nearly all actives have a fitted effect of over 55% in size
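Step 1: APE1 (0.75 nM) with compound, 15 min RT. Step 2: add 50 nM fluorophore/quencher THF duplex. Step 3: three fluorescence reads 60 s apart (525/598 nm); read 3 minus read 1 = reaction progress.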
ERG-DNA inh: blocks human ERG Ets domain binding to DNA; fluorescence polarization, His-ERG Ets domain / labelled DNA; Potency, µM (highest dose often 76.9 µM), actives largely listed as inhibitors; AID 624246; 0.028% of 370,000 active; P11308; active means well fitted inhibition curve with a large enough effect in the polarisation, with a control signal flat; inconclusive means small, poorly fitted or top-dose-only effect, or effect the other way, or a change in a side signal; inactive means no such curve, though single readings can be large or run the other way; the % refers to the polarisation;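 further: polarization taken with two DNA probes labelled with fluorescein and Texas red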
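His-tagged ERG Ets domain (1 uM in the protein solution; 300mM KCl, 50mM Tris-HCl, 1mM EDTA, 1mM DTT, pH 7.5) received compound, then a probe mix of 5 nM fluorescein-DNA and 100nM Texas-615-DNA. Fluorescence polarization was read for both dyes.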
BLM helicase inh-1: inhibitors of human Bloom syndrome helicase BLM | Potency, µM (highest dose often 56.1 µM), actives largely listed as inhibitors | 0.2% of 350,000 active | recombinant BLM DNA unwinding, fluorescence dequenching; further: nearly all actives have a fitted effect of over 35% in size
DNA dye displace: counter-screen for APE1 inhibitors: DNA dye displacement; 7% of 480 active; DNA fluorescent dye displacement counterscreen, fluorescence; shares compounds with APE1 inh-1; Potency, µM (titrated, usually from 28.5 µM), usual class: inhibitors; AID 2564;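 further: loss of thiazole orange fluorescence as the dye is displaced from duplex DNA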
Endo IV inh: Endo IV (E. coli) inhibition counter-screen | AID 2565 | E. coli Endo IV, fluorogenic AP-site DNA cleavage | Potency, µM (series often up to 27.1 µM), actives largely listed as inhibitors | 4% of 560 active | shares compounds with APE1 inh-1
APE1 inh-2: APE1 (human) endonuclease inhibition, confirmation. shares compounds with APE1 inh-1. purified APE1, fluorogenic abasic-site DNA cleavage. Potency, µM (titrated, usually from 57.1 µM), usual class: inhibitors. 44% of 750 active; further: nearly all actives have a fitted effect of over 30% in size
APE1 FP inh: APE1 (human) DNA binding inhibition, fluorescence polarization; Potency, µM (highest dose often 28.5 µM), usual class: inhibitors; shares compounds with APE1 inh-1; 7% of 480 active; APE1 binding to TAMRA-labelled double-stranded DNA, fluorescence polarization displacement; AID 2573
BLM inh: confirmation of inhibitors of human Bloom syndrome helicase BLM | Potency, µM, hits mostly inhibitors | AID 2585 | shares compounds with BLM helicase inh-1 | 40% of 220 active | BLM DNA unwinding, fluorescence quenching, biochemical;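 further: strand separation dequenches TAMRA so unwinding raises red fluorescence; series mostly up to about 69 µM; nearly all actives have a fitted effect of over 45% in size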
RECQ1 conf: confirmation of human RECQ1 helicase inhibitors. shares compounds with RECQ1 inh-1. RECQ1 helicase DNA unwinding, fluorescence. Potency, µM (doses to about 229 µM), usual class: inhibitors. 28% of 610 active. AID 2708; further: nearly all actives have a fitted effect of over 45% in size
RECQ1 ADP FP: ADP displacement flagged in RECQ1 inhibitor counter-screen | shares compounds with RECQ1 inh-1 | ADP fluorescence polarization displacement counterscreen | Potency, µM (titrated, usually from 228 µM), most hits filed as inhibitors | 27% of 530 active; further: nearly all actives have a fitted effect of over 45% in size
RECQ1 inh-2: RECQ1 helicase inhibition confirmed, round 2 | AID 504841 | Potency, µM (titrated, usually from 119 µM), actives largely listed as inhibitors | recombinant RECQ1 DNA unwinding, red fluorescence | 15% of 1,100 active | shares compounds with RECQ1 inh-1; further: nearly all actives have a fitted effect of over 50% in size
WRN helicase inh-2: WRN helicase inhibition, cherry-pick retest; shares compounds with WRN helicase inh-1; WRN helicase DNA unwinding, fluorescence kinetic; 63% of 610 active; Potency, µM (highest dose often 57.1 µM), hits mostly inhibitors; further: nearly all actives have a fitted effect of over 65% in size
TO displacement: counter-screen for WRN helicase inhibitors: DNA binding. shares compounds with WRN helicase inh-1. thiazole orange DNA binding displacement, fluorescence. Potency, µM (series often up to 57.1 µM), hits mostly inhibitors. 10% of 610 active. AID 720499;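 further: drop in dye fluorescence marks compound binding to DNA; nearly all actives have a fitted effect of over 60% in size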
BLM helicase inh-2: BLM helicase inhibition, WRN selectivity check; Recombinant BLM helicase DNA unwinding, red fluorescence; 60% of 610 active; Potency, µM (series often up to 57.1 µM), most hits filed as inhibitors; shares compounds with WRN helicase inh-1; further: nearly all actives have a fitted effect of over 60% in size
A number is an active result; 0 = inactive; ? = inconclusive; - = no result given; ! = a repeat was not active; [ ] = dose if it differs, or a comment. This is a sample that favours compounds with a hit; in the whole collection about 0.88% have one here. Unless noted, the call rests on the fitted dose curve; in most records, active means well fitted curve in the direction sought with a large enough effect; inconclusive means small, poorly fitted or top-dose-only effect, or another doubt; inactive means no such curve, though single readings can be large; an effect the other way counts as inactive or inconclusive.

SMILES	RECQ1 inh-1	WRN helicase inh-1	GCN5L2 inh	APE1 inh-1	ERG-DNA inh	BLM helicase inh-1	BLM inh	others
O=C(Cn1nc(N2CCN(c3ccccc3)CC2)ccc1=O)NCc1ccccc1F	-	-	0	-	0	0	-
Cc1ccc(NC(=S)Nc2cccc3cnccc23)cc1C	0	0	0	0	0	0	-
COc1cccc(N2CCN(CC(=O)NC(=O)NCc3ccco3)CC2)c1	?	0	?	?	0	11µM	0	DNA dye displace=0;Endo IV inh=0;APE1 inh-2=?;APE1 FP inh=0
Oc1ccc(Nc2ccc3ccccc3c2)cc1	-	?	-	-	?	-	-	WRN helicase inh-2=0;TO displacement=?;BLM helicase inh-2=?
Cn1cnnc1Sc1ccc(/C=C(\CCC(=O)O)c2nc3ccccc3s2)cc1[N+](=O)[O-]	0	0	0	0	0	0	-	RECQ1 conf=0;RECQ1 ADP FP=0
C/C(N)=C(/C#N)C(=O)COC(=O)C1Cc2ccccc2CN1S(C)(=O)=O (centres undefined)	?	0	0	?	0	0	-	RECQ1 inh-2=?
Cc1cccc(C(=O)N=c2c(C#N)cc3c(=O)n4cccc(C)c4nc3n2Cc2ccco2)c1	?	25µM!	0	?	0	0	-	APE1 inh-2=0;RECQ1 inh-2=0;WRN helicase inh-2=24µM;TO displacement=0;BLM helicase inh-2=?
CC(C)=C1C(=O)NN(c2ccc(C)c(Cl)c2)C1=O	?	0	0	0	-	0	-	RECQ1 inh-2=0
COc1ccc(-c2csc(NC(=O)CSc3nc(C)nc4sc(C(=O)O)c(C)c34)n2)cc1	0	?	0	0	0	32µM	32µM
O=C(NC(Cc1ccccc1)C(=O)O)/C(=C/c1ccccc1)NC(=O)c1cccc(Br)c1 (centres undefined)	0	?	0	0	0	0	-	RECQ1 conf=0;RECQ1 ADP FP=?
C=CCN1C(=O)/C(=C2/Sc3ccccc3N2CC)SC1=S	-	0	0	0	0	0	-
O=C(CSC1CC(=O)N(CC(c2ccccc2)c2ccccc2)C1=O)Nc1ccc(Cl)cc1 (centres undefined)	?	0	0	?	0	0	-	DNA dye displace=0;Endo IV inh=?;APE1 inh-2=?;APE1 FP inh=0;RECQ1 inh-2=?
CC(=O)[C@]1(O)Cc2c(O)c3c(c(O)c2[C@@H](O[C@H]2C[C@H](N)[C@H](O)[C@H](C)O2)C1)C(=O)c1ccccc1C3=O	28µM	32µM	?	20µM	3.2µM	0	0	DNA dye displace=0;Endo IV inh=0;APE1 inh-2=16µM;APE1 FP inh=2.8µM;RECQ1 conf=35µM;RECQ1 ADP FP=0.56µM
CC(=O)[C@@]1(O)CC[C@H]2[C@@H]3C=C(Cl)C4=CC(=O)[C@@H]5C[C@@H]5[C@]4(C)[C@H]3CC[C@@]21C	-	-	-	0	-	-	-
CCCc1nc2ccccc2c(=O)n1-c1ccc(C(=O)OCC)cc1	0	0	0	0	0	7.9µM	0
CSc1ccc(/C=N/NC(=O)c2cc(O)cc(O)c2)cc1	0	0	0	0	0	0	-
COC(=O)c1ccc(N2NC(=O)/C(=C/c3ccc(-c4ccc(Cl)c(C(=O)O)c4)o3)C2=O)cc1	?	35µM	0	25µM	0	0	-	DNA dye displace=6.3µM;Endo IV inh=0;APE1 inh-2=?;APE1 FP inh=0;WRN helicase inh-2=17µM;TO displacement=?;BLM helicase inh-2=22µM
O=C(Nc1ccc2nc(-c3ccco3)c(-c3ccco3)nc2c1)N1CCN(c2ccccn2)CC1	0	18µM	10µM	0	0	4.5µM	?
CC(=O)Nc1ccc(-n2nnnc2SCC(=O)Nc2cccc(NC(=O)c3ccco3)c2)cc1	?	0	0	?	0	0	-	RECQ1 inh-2=?
O=C(O)c1cc(O)c2c(c1)[C@H]([C@H]1c3cc(C(=O)O)cc(O)c3C(=O)c3c(O[C@@H]4OC(CO)C(O)C(O)C4O)cccc31)c1cccc(O[C@@H]3OC(CO)C(O)C(O)C3O)c1C2=O (some centres undefined)	2µM	-	1.8µM	-	-	3.2µM	-	Endo IV inh=0;APE1 inh-2=0.71µM;RECQ1 conf=2.8µM;RECQ1 ADP FP=7.1µM
O=C(NC1CC1)c1cc(-c2ccco2)nc2ccccc12	20µM	20µM	?	11µM	0	14µM	20µM	DNA dye displace=?;Endo IV inh=?;APE1 inh-2=25µM;APE1 FP inh=0;RECQ1 conf=20µM;RECQ1 ADP FP=56µM;WRN helicase inh-2=6.1µM;TO displacement=?;BLM helicase inh-2=0.96µM
O=C(O)CC(NC(=O)COc1ccc(Cl)cc1Cl)C(=O)O (centres undefined)	0	0	0	0	0	0	-	RECQ1 conf=0;RECQ1 ADP FP=0
COc1cccc2c(SCC(=O)N/N=C/c3ccc(O)c(O)c3)cc(C)nc12	25µM	20µM	0	8.9µM	0	?	-	DNA dye displace=0;Endo IV inh=0;APE1 inh-2=5µM;APE1 FP inh=0;WRN helicase inh-2=4.8µM;TO displacement=?;BLM helicase inh-2=4.8µM
CN1CCc2c(sc(NC(=O)c3cc4cc([N+](=O)[O-])ccc4s3)c2C(N)=O)C1	?	-	0	0	-	28µM	29µM
COC(=O)c1cc(-c2ccc(C)o2)nc2ccccc12	0	?	?	?	0	0	-
O=[N+]([O-])c1ccc(-c2cnc3ccccc3n2)cc1	-	0	0	0	0	0	-
O=C(O)CSc1cc(C(=O)c2cc(F)ccc2O)cn2c(=O)c3c(-c4ccccc4)csc3nc12	0	0	?	0	0	25µM	?
CN(C)c1oc(-c2cccc3ccccc23)nc1C#N	-	-	-	0	-	-	-
O=C1NC(=S)SC1=C1CCCC1	7.9µM	45µM	0	10µM	0	?	-	DNA dye displace=0;Endo IV inh=0;APE1 inh-2=?;APE1 FP inh=0;RECQ1 conf=?;RECQ1 ADP FP=45µM
COc1ccc2nc(C)cc(SCC(=O)N/N=C/c3ccc(O)c(O)c3)c2c1	?	14µM	0	?	0	0	-	DNA dye displace=?;Endo IV inh=0;APE1 inh-2=7.9µM;APE1 FP inh=0;WRN helicase inh-2=4.8µM;TO displacement=?;BLM helicase inh-2=6.1µM
